In PubChem BioAssay AID488900 (National Center for Advancing Translational Sciences (NCATS), 2010):
Inconclusive results are not listed. Activity calls are given as the source filed them. Calls come from the whole dose curve; as a rule, active = well fitted curve in the direction sought with a large enough effect; inconclusive = small, poorly fitted or top-dose-only effect, or effect the other way, or another doubt; inactive = no such curve, though single readings can be large or run the other way.

Experiment: Secondary Assay for lipid storage modulators: Hela cell LDSA assay for probe SAR
Conditions: HeLa lipid droplet accumulation, BODIPY 493/503 cytometry, oleate-fed
Excerpt: NIH Molecular Libraries Probe Production Centers Network [MLPCN] NIH Chemical Genomics Center [NCGC] MLPCN Grant: 1 R03 MH085686-01 Assay Submitter (PI): Beller, Mathias; Max-Planck-Institut fur Biophysikalische Chemie NCGC Assay Overview: Storing lipids as a reservoir for energy or the anabolism of elementary metabolites is a common feature of probably all cells and is conserved from bacteria to humans. The universal cellular lipid storage organelle is the so-called lipid storage droplet (LD). Although ubiquitous, LDs share a simple structure composed of a hydrophobic core that harbors the storage lipids, which is shielded by a droplet-specific phospholipid monolayer to which proteins are attached. The current model of LD biogenesis involves an incorporation of the lipid core into the membrane leaflets of the endoplasmic reticulum (ER) followed by a subsequent budding-like maturation of a LD, which ultimately pinches off. […]
NCGC Assay Protocol Summary: The assay was performed with Hela cells, using an oleic acid feeding protocol similar to the S3 assay. […] Fluorescence was detected by excitation of the fluorophores with a 488-nm laser on an Acumen Explorer (TTP Lab Tech). […] Cells were detected using channel 3 (575-640 nm) with 5-um width and 100-um depth filters. The ratio of the number of objects in PMT channel 2 over the number of objects in PMT channel 3 was also calculated. […]

## CCC/C=C/C/C=C/C=C/C=N/NN=O
  Potency: 11.2 nM (active)
